Compounds without any hit were thinned out: in the full panel of roughly 83,000, 20% have a hit.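 Single-dose data. Exposure time 48 hours. Values below 10 considered active.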 Unmarked numbers belong to inactive results. Activity calls are given as the source filed them.
Legend:
Experiment in all cases: NCI-60 one-dose screen, 48 h (100 = growth as untreated, 0 = no growth, -100 = all killed)
Conditions in all cases: 10 µM unless noted
[1] = test system: DU-145 prostate
[2] = test system: K-562 leukemia
[3] = test system: MALME-3M melanoma
[4] = test system: MDA-MB-231 breast
[5] = test system: RXF 393 renal
[6] = test system: SF-268 CNS
[7] = test system: SF-295 CNS
[8] = test system: SF-539 CNS
[9] = test system: UACC-257 melanoma
[10] = test system: M14 melanoma

O=C(Nc1cc(Br)ccn1)c1cc2cc(Nc3nc(-c4ccccc4)nc4ccccc34)ccc2oc1=O
growth [1]: 111% | growth [2]: 88.6% | growth [3]: 117% | growth [4]: 118% | growth [5]: 133% | growth [6]: 112% | growth [7]: 108% | growth [8]: 105% | growth [9]: 112% | growth [10]: 102%

CCOC(=O)CC[C@H](NC(=O)c1ccc(NC)c2ccccc12)C(=O)OCC
growth [1]: 104% | growth [2]: 92.9% | growth [3]: 114% | growth [4]: 97.9% | growth [5]: 111% | growth [6]: 100% | growth [7]: 101% | growth [8]: 98.1% | growth [9]: 86.1% | growth [10]: 99.5%

COc1ccc(C2C(c3ccccc3)C(=O)N2c2cc(OC)c(OC)c(OC)c2)cc1I (stereo not given)
growth [1]: 7.36% (active) | growth [2]: 6.76% (active) | growth [3]: 80.1% | growth [4]: 23.3% | growth [5]: 24.2% | growth [6]: 34.9% | growth [7]: 17.9% | growth [8]: 1.87% (active) | growth [9]: 47.9% | growth [10]: 8.46% (active)

CO[C@@]12C=C[C@@]34CCC(=O)N3c3ccccc3[C@@H](O1)C4C2
growth [1]: 111% | growth [2]: 97.5% | growth [3]: 98% | growth [4]: 100% | growth [5]: 107% | growth [6]: 98.4% | growth [7]: 109% | growth [8]: 102% | growth [9]: 101% | growth [10]: 99.5%

O=C(CCc1nnco1)c1nc2ccc([N+](=O)[O-])cc2[nH]1
growth [1]: 107% | growth [2]: 113% | growth [3]: 105% | growth [4]: 90.5% | growth [5]: 117% | growth [6]: 102% | growth [7]: 102% | growth [8]: 104% | growth [9]: 112% | growth [10]: 103%

COc1cc(C2=NN(C=O)C(c3cccc(Nc4ccnc5cc(C(F)(F)F)ccc45)c3)C2)cc(OC)c1OC (stereo not given)
growth [1]: 40% | growth [2]: 37.8% | growth [3]: 86.3% | growth [4]: 58.1% | growth [5]: 72.4% | growth [6]: 46.6% | growth [7]: 65.2% | growth [8]: 77% | growth [9]: 81.2% | growth [10]: 15.4%

NC(=O)C(O)(c1ccccc1)c1ccccc1
growth [1]: 105% | growth [2]: 99.6% | growth [3]: 113% | growth [4]: 108% | growth [5]: 123% | growth [6]: 110% | growth [7]: 99.7% | growth [8]: 103% | growth [9]: 91.8% | growth [10]: 97.1%

O=S(=O)(O)c1ccc(N=NSc2ccc3ccccc3c2)cc1
growth [1]: 103% | growth [2]: 118% | growth [3]: 92.3% | growth [4]: 102% | growth [5]: 117% | growth [6]: 98.8% | growth [7]: 97.4% | growth [8]: 100% | growth [9]: 113% | growth [10]: 92.9%

O=c1[nH]nc(-c2ccccc2)c2sc(NC(=S)Nc3ccc(Cl)cc3)nc12
growth [1]: 94.8% | growth [2]: 80.6% | growth [3]: 105% | growth [4]: 101% | growth [5]: 102% | growth [6]: 93.3% | growth [7]: 98.3% | growth [8]: 98% | growth [9]: 104% | growth [10]: 97.4%

Cn1c2c(c3ccc(-c4ccn[nH]4)cc3c1=O)C(=O)c1ccccc1-2
growth [1]: 15.9% | growth [2]: 17.7% | growth [3]: 55.8% | growth [4]: 86.9% | growth [5]: 91.5% | growth [6]: 40.8% | growth [7]: 20.5% | growth [8]: 37.3% | growth [9]: 103% | growth [10]: 48.6%

Cc1cc(C)cc(Nc2nccc(-c3c(-c4ccc(F)cc4)ncn3C3CCNCC3)n2)c1
growth [1]: 9.38% (active) | growth [2]: -33.3% (active) | growth [3]: -36.1% (active) | growth [4]: 7.44% (active) | growth [5]: 18.3% | growth [6]: 28.4% | growth [7]: 5.75% (active) | growth [8]: 31.3% | growth [9]: -50.6% (active) | growth [10]: -86.4% (active)

O=C(CN1N=C(c2ccc(F)cc2)CCC1=O)Nc1nccs1
growth [1]: 118% | growth [2]: 92.6% | growth [3]: 105% | growth [4]: 109% | growth [5]: 110% | growth [6]: 99.9% | growth [7]: 97.3% | growth [8]: 98.1% | growth [9]: 92.8% | growth [10]: 102%

Cc1[nH]c(N=Nc2ccccc2)nc1N=Nc1ccccc1
growth [1]: 33.6% | growth [2]: 23.6% | growth [3]: 30.2% | growth [4]: 38.1% | growth [5]: -31.9% (active) | growth [6]: 19.2% | growth [7]: 17.4% | growth [8]: 6.93% (active) | growth [9]: -42.4% (active) | growth [10]: 3.54% (active)

O=CN1N=C(c2ccc(F)cc2)CC1c1cccc(Nc2ccnc3cc(C(F)(F)F)ccc23)c1 (stereo not given)
growth [1]: 70.9% | growth [2]: 22.7% | growth [3]: 67.9% | growth [4]: 72.5% | growth [5]: 71.2% | growth [6]: 51.9% | growth [7]: 44.2% | growth [8]: 77.5% | growth [9]: 48.6% | growth [10]: 70%

FC(F)(F)c1ccc2c(Nc3cccc(C4CC(c5ccccc5)=NN4c4ccc(Cl)cc4)c3)ccnc2c1 (stereo not given)
growth [1]: 47.7% | growth [2]: 6.6% (active) | growth [3]: 83% | growth [4]: 68% | growth [5]: 74.2% | growth [6]: 50.8% | growth [7]: 57.8% | growth [8]: 86.9% | growth [9]: 73.8% | growth [10]: 41.2%

Nc1ccc2c(c1)C(=O)C(=O)c1c-2nc2ccccn12
growth [1]: -91.1% (active) | growth [2]: 1.75% (active) | growth [3]: -98.7% (active) | growth [4]: -7.84% (active) | growth [5]: 29% | growth [6]: 26.6% | growth [7]: -67.6% (active) | growth [8]: -32.9% (active) | growth [9]: -67.9% (active) | growth [10]: -91.1% (active)

COc1ccc(C(=O)c2cc(OC)c(OC)c(OC)c2)cc1OC(=O)CCl
growth [1]: 5.3% (active) | growth [2]: 13.3% | growth [3]: 71% | growth [4]: 34.4% | growth [5]: 56.6% | growth [6]: 37.3% | growth [7]: 17.3% | growth [8]: 1.91% (active) | growth [9]: 48.9% | growth [10]: 5.59% (active)

CCCCn1c(=O)c(/C=C/C(=O)/C=C/c2ccc(O)c(OC)c2)cc2ccc(Cl)cc21
growth [1]: 19.3% | growth [2]: 6.69% (active) | growth [3]: 30.2% | growth [4]: -11.2% (active) | growth [5]: -15.4% (active) | growth [6]: 29.9% | growth [7]: 30.2% | growth [8]: 52.6% | growth [9]: 32.1% | growth [10]: 5.1% (active)

CCOC(=O)c1c(-c2ccc(O)cc2)c(C#N)c2c(C#N)c(N)nn2c1N
growth [1]: 83% | growth [2]: 19.8% | growth [3]: 39.4% | growth [4]: 67% | growth [5]: 76.2% | growth [6]: 71.8% | growth [7]: 79.9% | growth [8]: 66.9% | growth [9]: 93% | growth [10]: 45.2%

CCN1CCN(Cc2ccc(NC(=O)c3cccc(C#Cc4cccc5[nH]nc(N)c45)c3)cc2C(F)(F)F)CC1
growth [1]: -70% (active) | growth [2]: -43.8% (active) | growth [3]: -71.4% (active) | growth [4]: -85% (active) | growth [5]: -92% (active) | growth [6]: -41.5% (active) | growth [7]: -88.4% (active) | growth [8]: -98% (active) | growth [9]: -75.7% (active) | growth [10]: -83.5% (active)

Cc1c(Br)cccc1NC(=O)c1sc2nc3c(cc2c1N)CN(Cc1ccccc1)CC3
growth [1]: 17.8% | growth [2]: 7.49% (active) | growth [3]: 32.8% | growth [4]: 22.7% | growth [5]: 6.25% (active) | growth [6]: 31.7% | growth [7]: 18.8% | growth [8]: -4.32% (active) | growth [9]: 67.7% | growth [10]: 0.627% (active)

COc1ccc(NC(=O)c2ccc(Nc3ncnc4[nH]c(C)c(C)c34)cc2)cc1
growth [1]: 107% | growth [2]: 105% | growth [3]: 114% | growth [4]: 104% | growth [5]: 105% | growth [6]: 91.4% | growth [7]: 96.6% | growth [8]: 97.5% | growth [9]: 101% | growth [10]: 110%

O=C(CCCCCCCCC(=O)Nc1cccc(C2=NCCN2)c1)Nc1cccc(C2=NCCN2)c1
growth [1]: 99.8% | growth [2]: 73.1% | growth [3]: 69.8% | growth [4]: 101% | growth [5]: 108% | growth [6]: 103% | growth [7]: 99.9% | growth [8]: 108% | growth [9]: 95.6% | growth [10]: 97.1%

COc1cccc(NC(=O)Nc2ccc(Oc3ncnc4[nH]c(C)c(C)c34)cc2)c1
growth [1]: 91.9% | growth [2]: 83.7% | growth [3]: 114% | growth [4]: 97.1% | growth [5]: 109% | growth [6]: 81.3% | growth [7]: 91.7% | growth [8]: 64.6% | growth [9]: 97.7% | growth [10]: 100%

Cc1ccc(C2=N[C@H]3CCC[C@@H]3N(c3ccccc3)C(C(Cl)Cl)=N2)cc1
growth [1]: 101% | growth [2]: 94.9% | growth [3]: 95% | growth [4]: 117% | growth [5]: 83.2% | growth [6]: 94.6% | growth [7]: 91.7% | growth [8]: 105% | growth [9]: 110% | growth [10]: 91.9%

From PubChem BioAssay (NCI)
